PubChem BioAssay (NCATS)
Inconclusive results are not listed. Calls of active or inactive are those of the source. Calls follow the shape of the dose curve; as a rule, active = well fitted curve in the direction sought with a large enough effect; inconclusive = small, poorly fitted or top-dose-only effect, or another doubt; inactive = no such curve, though single readings can be large; an effect the other way counts as inactive or inconclusive.

Legend:
[1] = biological target: Rap guanine nucleotide exchange factor 3 (Homo sapiens) (UniProt O95398); assay: Confirmatory qHTS for antagonist of cAMP-regulated guanine nucleotide exchange factor 3 (EPAC1) (AID 1645880); also: nearly all actives have a fitted effect of over 55% in size; also: potency is read from the fitted curve at half-maximal effect
Sequence of Rap guanine nucleotide exchange factor 3 (Homo sapiens) (O95398 whole entry, looked up): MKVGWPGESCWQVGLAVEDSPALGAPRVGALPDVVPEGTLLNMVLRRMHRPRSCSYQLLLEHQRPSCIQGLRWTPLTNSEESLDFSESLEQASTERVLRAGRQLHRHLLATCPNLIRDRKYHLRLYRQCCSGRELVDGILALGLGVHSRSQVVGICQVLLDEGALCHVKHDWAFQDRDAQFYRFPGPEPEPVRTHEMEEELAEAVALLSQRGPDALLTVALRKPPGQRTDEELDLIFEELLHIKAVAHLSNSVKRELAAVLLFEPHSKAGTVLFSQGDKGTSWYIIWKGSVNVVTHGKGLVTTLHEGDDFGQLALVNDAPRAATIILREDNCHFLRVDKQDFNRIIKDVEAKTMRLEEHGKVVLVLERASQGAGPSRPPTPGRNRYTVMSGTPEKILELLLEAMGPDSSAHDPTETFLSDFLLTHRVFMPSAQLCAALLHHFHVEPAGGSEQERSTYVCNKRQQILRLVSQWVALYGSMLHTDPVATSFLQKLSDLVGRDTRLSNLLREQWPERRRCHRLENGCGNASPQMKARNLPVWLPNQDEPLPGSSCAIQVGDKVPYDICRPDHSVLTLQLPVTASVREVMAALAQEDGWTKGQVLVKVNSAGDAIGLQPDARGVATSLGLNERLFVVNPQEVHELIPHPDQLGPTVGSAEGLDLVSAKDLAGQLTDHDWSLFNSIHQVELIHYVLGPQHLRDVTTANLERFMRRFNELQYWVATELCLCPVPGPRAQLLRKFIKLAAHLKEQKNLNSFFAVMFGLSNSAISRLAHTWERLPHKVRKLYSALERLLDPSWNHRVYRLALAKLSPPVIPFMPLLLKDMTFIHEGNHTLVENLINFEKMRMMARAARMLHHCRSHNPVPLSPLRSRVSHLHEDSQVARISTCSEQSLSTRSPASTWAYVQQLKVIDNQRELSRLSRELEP
Method in brief: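 Nucleotide exchange uses 100 nM EPAC1, 250 nM RAP1B-BODIPY-GDP and 50 uM GDP, with compounds in a concentration-titration series. After 5 min at room temperature, fluorescence (480 nm ex/540 nm em) is read every 5 min for 30 min. Data are normalized to control ATA and DMSO.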

[2] = biological target: Rap guanine nucleotide exchange factor 3 (Homo sapiens) (UniProt O95398); assay: Confirmatory qHTS for agonist of cAMP-regulated guanine nucleotide exchange factor 3 (EPAC1) (AID 1645881); also: nearly all actives have a fitted effect of over 75% in size; also: potency is read from the fitted curve at half-maximal effect;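 as to activation: EPAC1 catalysed release of BODIPY-GDP from Rap1B seen as fluorescence loss; 100% = effect of cAMP agonist control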
[3] = biological target: Rap guanine nucleotide exchange factor 4 (Homo sapiens) (UniProt Q8WZA2); assay: Confirmatory qHTS for agonist of cAMP-regulated guanine nucleotide exchange factor 4 (EPAC2) (AID 1645884);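 also: nucleotide exchange releases bodipy-GDP from Rap1 and this lowers its fluorescence; nearly all actives have a fitted effect of over 65% in size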; also: potency is read from the fitted curve at half-maximal effect; as to activation: % is scaled to controls: 0 for no effect and ±100 for the full control effect
Sequence of Rap guanine nucleotide exchange factor 4 (Homo sapiens) (Q8WZA2 whole entry, looked up): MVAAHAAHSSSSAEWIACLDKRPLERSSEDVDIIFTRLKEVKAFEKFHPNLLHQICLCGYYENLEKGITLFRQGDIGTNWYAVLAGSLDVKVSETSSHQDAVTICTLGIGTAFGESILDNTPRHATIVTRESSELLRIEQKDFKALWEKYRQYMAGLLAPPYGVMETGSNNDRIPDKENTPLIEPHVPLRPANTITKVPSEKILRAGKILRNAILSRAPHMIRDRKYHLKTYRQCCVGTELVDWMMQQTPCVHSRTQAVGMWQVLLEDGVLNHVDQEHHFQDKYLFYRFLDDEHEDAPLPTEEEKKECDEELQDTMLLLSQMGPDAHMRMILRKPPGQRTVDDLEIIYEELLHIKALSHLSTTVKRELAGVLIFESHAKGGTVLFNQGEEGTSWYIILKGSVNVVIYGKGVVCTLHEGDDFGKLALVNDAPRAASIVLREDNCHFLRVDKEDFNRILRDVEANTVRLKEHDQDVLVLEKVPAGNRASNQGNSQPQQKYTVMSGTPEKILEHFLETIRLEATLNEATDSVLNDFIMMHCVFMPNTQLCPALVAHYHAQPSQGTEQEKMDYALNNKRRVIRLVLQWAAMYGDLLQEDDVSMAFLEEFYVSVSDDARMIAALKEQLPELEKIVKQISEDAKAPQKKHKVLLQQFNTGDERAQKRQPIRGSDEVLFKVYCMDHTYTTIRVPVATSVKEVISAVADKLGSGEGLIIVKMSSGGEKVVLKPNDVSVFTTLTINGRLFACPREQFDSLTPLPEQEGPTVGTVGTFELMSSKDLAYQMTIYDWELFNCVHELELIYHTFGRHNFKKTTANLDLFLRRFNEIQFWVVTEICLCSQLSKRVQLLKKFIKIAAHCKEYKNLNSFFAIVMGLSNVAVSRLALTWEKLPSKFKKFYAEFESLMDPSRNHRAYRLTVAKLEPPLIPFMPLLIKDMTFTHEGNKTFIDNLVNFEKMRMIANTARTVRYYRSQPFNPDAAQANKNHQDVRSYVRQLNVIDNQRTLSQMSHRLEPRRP

[4] = biological target: Rap guanine nucleotide exchange factor 4 (Homo sapiens) (UniProt Q8WZA2); assay: Confirmatory qHTS for antagonist of cAMP-regulated guanine nucleotide exchange factor 4 (EPAC2) (AID 1645885); also: nearly all actives have a fitted effect of over 25% in size; also: potency is read from the fitted curve at half-maximal effect; as to activity change, negative = inhibition: % is scaled to controls: 0 for no effect and ±100 for the full control effect
[5] = biological target: Rap guanine nucleotide exchange factor 3 (Homo sapiens) (UniProt O95398); assay: Counterscreen qHTS for agonist of cAMP-regulated guanine nucleotide exchange factor 3 (EPAC1) (AID 1645889); also: nearly all actives have a fitted effect of over 40% in size; also: potency is read from the fitted curve at half-maximal effect; as to activation: % of control where 0% means no effect
Method in brief: (§1)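 Rap1B–BODIPY-GDP (250 nM) with 50 uM GDP; compounds pin-transferred to 9.74 nM–152 uM final (activator) or from 7.32 nM upwards (inhibitor). Fluorescence Ex/Em 480/540 nm read at 5 and 30 min, then after adding cAMP or buffer, at room temperature.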

[6] = biological target: Rap guanine nucleotide exchange factor 3 (Homo sapiens) (UniProt O95398); assay: Counterscreen qHTS for antagonist of cAMP-regulated guanine nucleotide exchange factor 3 (EPAC1) (AID 1645888);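 also: fluorescence loss as bound BODIPY-GDP is released from Rap1B; % of control where 0% means no effect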
Method in brief: as §1

O=C(O)c1cccc(N/N=C/c2cc(Br)cc(Br)c2O)c1
inactive: Potency [2] | Potency [3] | Potency [5]
active: Potency [1] 75.7 µM | Potency [4] 67.5 µM

CC(=O)Nc1ccc(Nc2nc3ccccc3nc2NS(=O)(=O)c2ccc(Cl)c([N+](=O)[O-])c2)cc1
inactive: Potency [2] | activation [3] -3.97% [at 17.1 µM, percent relative to cAMP agonist control] | Potency [4] | activity change, negative = inhibition [6] -36.3% [at 30.8 µM] | activation [5] 21.8% [at 30.8 µM]
active: Potency [1] 50.1 µM

Cc1cc(C(=O)COC(=O)C2COc3ccccc3O2)c(C)n1CC1CCCO1 (configuration not stated)
inactive: Potency [1] | Potency [2] | Potency [3] | Potency [4] | Potency [5]

COc1ccc(/C=C/C(=O)c2ccncc2)c2ccccc12
inactive: Potency [1] | Potency [2] | activation [3] -6.66% [at 17.1 µM, percent relative to cAMP agonist control] | Potency [4] | activity change, negative = inhibition [6] -0.831% [at 30.8 µM] | activation [5] 15.3% [at 30.8 µM]

O=C(Cc1ccccc1)O/N=C1\CCCc2ccccc21
inactive: Potency [1] | Potency [2] | Potency [3] | Potency [4] | Potency [6] | Potency [5]

O=C(O)CN1C(=O)/C(=C\c2cccc(OCc3ccc(Cl)cc3Cl)c2)SC1=S
active: Potency [1] 44.7 µM | Potency [4] 0.301 µM
inactive: Potency [2] | activation [3] 19.7% [at 17.1 µM, percent relative to cAMP agonist control] | activity change, negative = inhibition [6] -5.98% [at 30.8 µM] | activation [5] 8.88% [at 30.8 µM]

Cc1nn(CCc2nn[nH]n2)c2nc(-c3ccc(C4CCCCC4)cc3)cc(C(F)(F)F)c12
inactive: Potency [2] | Potency [3] | Potency [4] | Potency [6] | Potency [5]
active: Potency [1] 21.3 µM

Cc1cc(C)c2c(CN3CCCCC3)cc(=O)oc2c1
inactive: Potency [1] | Potency [2] | Potency [3] | Potency [4] | Potency [6] | Potency [5]

CN1/C(=C\C=C2/SC(=S)NC2=O)C(C)(C)c2ccccc21
inactive: Potency [1]
active: Potency [2] 79.4 µM | Potency [3] 79.4 µM | Potency [4] 7.57 µM | Potency [5] 70.8 µM

CC(OC(=O)CN1C(=O)COc2ccccc21)C(=O)NCc1ccc(F)cc1 (configuration not stated)
inactive: Potency [1] | Potency [2] | Potency [3] | Potency [4] | Potency [6] | Potency [5]

COc1ccccc1/C=C/C=C1\Oc2c(ccc(O)c2CN2CCN(CCO)CC2)C1=O
active: Potency [2] 100 µM | Potency [3] 100 µM | Potency [4] 84.9 µM | Potency [5] 39.8 µM
inactive: Potency [1] | Potency [6]

CCOC(=O)/C(=C\c1ccc(N2CCC(c3ccccc3)=N2)cc1)C(C)=O
active: Potency [2] 79.4 µM | Potency [5] 12.6 µM
inactive: Potency [1] | activation [3] 15.2% [at 17.1 µM, percent relative to cAMP agonist control] | Potency [4] | activity change, negative = inhibition [6] 28% [at 30.8 µM]

COc1ccc(C(=O)NCCONC(=O)c2ccc(OC)cc2)cc1
inactive: Potency [1] | Potency [2] | Potency [3] | Potency [4] | Potency [5]

O=C(NCCC(=O)N(CCc1ccccc1)Cc1ccccc1)c1ccccc1Cl
inactive: Potency [1] | Potency [2] | activation [3] 0.223% [at 17.1 µM, percent relative to cAMP agonist control] | Potency [4] | activity change, negative = inhibition [6] -6.01% [at 30.8 µM] | activation [5] 7.42% [at 30.8 µM]

C=CCn1c(O)c(N=NC(=O)CNC(=O)/C=C/c2ccc(OC)cc2)c2ccccc21
inactive: Potency [1] | Potency [2] | Potency [3] | Potency [4] | Potency [6] | Potency [5]

COc1ccc2c(c1)C1=NN(/C(C)=C/C(C)=O)C(c3cccc(F)c3)C1CC2 (configuration not stated)
inactive: Potency [1] | Potency [2] | activation [3] 0.819% [at 17.1 µM, percent relative to cAMP agonist control] | Potency [4] | activity change, negative = inhibition [6] -17.2% [at 30.8 µM] | activation [5] 8.14% [at 30.8 µM]

CCOc1ccccc1NC(=O)COC(=O)c1ccc(S(=O)(=O)N2CCCC2)cc1
inactive: Potency [1] | Potency [2] | Potency [3] | Potency [4] | Potency [6] | Potency [5]

COc1cccc(CN2CC(O)=C(c3nc(-c4ccc(Cl)cc4)cs3)C2=N)c1
inactive: Potency [1] | Potency [2] | activation [3] 0.958% [at 17.1 µM, percent relative to cAMP agonist control] | Potency [4] | activity change, negative = inhibition [6] -19.7% [at 30.8 µM] | activation [5] 0.754% [at 30.8 µM]

O=c1ccc(-c2ccccc2)nn1Cc1c(F)cccc1Cl
inactive: Potency [1] | Potency [2] | Potency [3] | Potency [4] | Potency [6] | Potency [5]

C=CC(=C)CC(NC)c1ccccc1 (configuration not stated)
active: Potency [4] 84.9 µM
inactive: Potency [1] | Potency [2] | Potency [3] | Potency [5]

Cc1cc(=O)n2c(sc3ccccc32)c1C#N
inactive: Potency [1] | Potency [2] | activation [3] -1.37% [at 17.1 µM, percent relative to cAMP agonist control] | Potency [4] | activity change, negative = inhibition [6] 11.2% [at 30.8 µM] | activation [5] 22.2% [at 30.8 µM]

O=c1oc2cc(O)ccc2cc1-c1nc2ccccc2o1
active: Potency [2] 100 µM | Potency [3] 112 µM | Potency [4] 84.9 µM | Potency [5] 70.8 µM
inactive: Potency [1]

Cc1nc(=O)c(-c2ccccc2)c(C)n1CCCCCC(=O)O
inactive: Potency [1] | Potency [2] | activation [3] 0.623% [at 17.1 µM, percent relative to cAMP agonist control] | Potency [4] | activity change, negative = inhibition [6] -38.6% [at 30.8 µM] | activation [5] 4.21% [at 30.8 µM]
